Data reported in PubChem BioAssay AID687014 (The Scripps Research Institute Molecular Screening Center, 2013).
Screen size: about 370,000 compounds; about 6,800 (1.8%) were called active.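 How the source made its calls: active means activation above a cutoff set at the mean of all screened compounds plus 3 SD (cut at about 10% in these data); inactive means the rest.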 Many of the other results were omitted from the sample, so actives are more common in it than they were.

system: Nuclear hormone receptor DAF-12 (Heterodera glycines), GAL4 fusion; assay: hgDAF-12 GAL4 fusion reporter activation – cell-based, luminescence, HEK293, UAS-luciferase, primary screen (AID 687014); settings: HEK293 GAL4-hgDAF12 UAS-luciferase reporter, agonist luminescence; at 6.8 µM; active compounds read high; normalized to butyrate control;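 further: 0% = DMSO wells and 100% = sodium butyrate wells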

| Compound | activation |
| --- | --- |
| CS(=O)(=O)N(CC(=O)N1CCOCC1)c1ccc2c3c(cccc13)CC2 | 0.28% (inactive) |
| Cc1ccc(NC(=O)c2oc(=O)c3ccccc3c2-c2ccccc2)c(C)c1 | 2.59% (inactive) |
| c1ccc(-c2cc(-c3ccccc3)[nH]n2)cc1 | 12.2% (active) |
| Nc1ncnc2c1ncn2[C@@H]1O[C@H](C(=O)N[C@@H](CCc2ccccc2)C(=O)NCC(=O)N2CCOCC2)[C@@H](O)[C@H]1O | 1.87% (inactive) |
| O=C(Nc1cccc(Cl)c1)OC1CC2CC1[C@H]1CCCCN1[C@H]2Cc1ccccc1 (stereo not given in full) | -4.33% (inactive) |
| COc1ccc(OCC(=O)NN2Cc3ccccc3C2=N)cc1 | 1.16% (inactive) |
| COc1ccc(C(=O)Nc2ccc(-n3nncc3C(C)(C)C)cc2)cc1 | -2.44% (inactive) |
| CC(=O)Oc1ccc(C)cc1N1C(=O)c2ccc(C(=O)O)cc2C1=O | -2.04% (inactive) |
| CSCCC(NC(=O)c1ccco1)C(=O)NCCc1ccc(F)cc1 (stereo not given) | 0.46% (inactive) |
| Cc1cc(N2CCN(C(=O)OC(C)(C)C)C[C@H]2C)ccc1N1CCN(Cc2ccccc2)[C@H](C)C1 | -0.97% (inactive) |
| C=CCN1C(=O)[C@H](CC(=O)N2CCN(C(=O)OCC)CC2)[C@@]2(C(=O)OCC)CCCC=C12 | 0.53% (inactive) |
| Cn1cc(S(=O)(=O)NC(c2ccccc2)c2ccccc2)c(=O)n(C)c1=O | -1.46% (inactive) |
| CC(C)(C)c1ccc(S(=O)(=O)NCC2CCN(C(=O)C(=O)c3cc4ccccc4o3)CC2)cc1 | -2.12% (inactive) |
| Cc1nonc1C(=O)N/N=C/c1ccc(O)cc1 | 10.9% (active) |
| COc1cc(NC(=O)C2CCCN(S(=O)(=O)c3ccc(C(C)(C)C)cc3)C2)cc(OC)c1 (stereo not given) | 4.12% (inactive) |
| O=C(NCCCN1CCN(c2ccccc2F)CC1)C1CCC(=O)N1C1CCCCC1 (stereo not given) | 0.6% (inactive) |
| Cc1cc(NC(=O)CSc2nnnn2-c2ccc(F)cc2)no1 | 1.39% (inactive) |
| Cc1cc2c(C)nc(N/N=C/c3ccccc3)nc2o1 | 4.01% (inactive) |
| O=C(NC1=CC(=O)c2ccccc2C1=O)c1ccccc1 | -6.53% (inactive) |
| CC(C)(C)NC(=O)C(c1cccnc1)N(C(=O)c1cnco1)c1ccc(C(C)(C)C)cc1 (stereo not given) | -4.87% (inactive) |

| Compound | activation |
| --- | --- |
| N[C@@H](Cc1ccccc1)C(=O)N1CCC[C@@H]1C(=O)N1CCC2CCN(S(=O)(=O)c3ccccc3)CC21 (stereo not given in full) | 2.75% (inactive) |
| CCOc1ccc(OCc2ccc(C(=O)N(C)c3ccccc3)o2)cc1 | -0.02% (inactive) |
| CC(=O)Nc1ccc(NC(=O)c2ccc3c(c2)C(=O)N(c2ccccc2C)C3=O)cc1 | 0.55% (inactive) |
| Cc1ccc(NC(=O)CN2CCC(C(N)=O)CC2)cc1[N+](=O)[O-] | 0.92% (inactive) |
| Cc1noc(C)c1NC(=O)Nc1ccc2c(c1)C(=O)N([C@H](C)CO)C[C@H](C)[C@H](CN(C)Cc1ccncc1)OCCCC[C@@H](C)O2 | 2.01% (inactive) |
| CNC(=O)/C(=C\C=C\c1ccccc1)NC(=O)c1ccc([N+](=O)[O-])cc1 | 1.17% (inactive) |
| Nc1nc(SCC(=O)Nc2ccc(Cl)c([N+](=O)[O-])c2)n[nH]1 | -3.01% (inactive) |
| O=C(Nc1ccccc1F)c1ccc2c(c1)OCO2 | 11.2% (active) |
| O=C(N/N=C/c1ccc(O)c(O)c1)C1c2ccccc2Oc2ccccc21 | -0.99% (inactive) |
| Brc1ccc(C2CC(c3ccccc3)=Nc3ccccc3N2)cc1 (stereo not given) | 17.3% (active) |
| O=C(COc1cccc(Cl)c1)NCc1ccccc1 | 10.5% (active) |
| Cc1ccc(Cn2cc(CN3[C@@H](CC(C)C)COc4ccc(Cl)cc4S3(=O)=O)nn2)cc1 | 0.41% (inactive) |
| Cc1cccc(N2C(=O)SC(N(CC(=O)O)c3cccc(C)c3)C2=O)c1 (stereo not given) | 2.06% (inactive) |
| Cc1ccc2c(c1)N(CC(=O)NCCc1ccc(Cl)cc1)C(=O)c1cccnc1O2 | 0.09% (inactive) |
| O=C(CCc1c[nH]c2ccccc12)NCCOc1ccccc1 | 3.15% (inactive) |
| Cc1ccc(OCc2nc3ccccc3n2C)cc1 | 13.2% (active) |
| Cc1nc(NC(=O)C(C)(C)C)sc1[N+](=O)[O-] | -4.82% (inactive) |
| CN(C)c1ccc(NC(=O)c2ccncc2)c2ccccc12 | -2.36% (inactive) |
| CC(CCN1CCC(C(O)(c2ccccc2)c2ccccc2)CC1)Oc1ccc([N+](=O)[O-])cc1Cl (stereo not given) | 4% (inactive) |
| Cc1ccc(-c2nc(-c3ccncc3)no2)c(C)c1 | 12.5% (active) |

| Compound | activation |
| --- | --- |
| CCCNC(=O)C1CC(=O)N(c2ccc(OCC(=O)Nc3cccc(C)c3C)cc2)C1 (stereo not given) | 0.77% (inactive) |
| COc1cccc(C(=O)Nc2cc3c(cc2Br)OCCCO3)c1 | 13.2% (active) |
| CCOc1ccc2nc(C(=O)N3CCCC(C)C3)sc2c1 (stereo not given) | 17.9% (active) |
| COC(=O)[C@]12C[C@H](CC(=O)NCC34CC5CC(CC(C5)C3)C4)C(=O)N(Cc3ccc(Cl)cc3Cl)C1=C[C@H](COCc1ccccc1)O[C@@H]2C | 1.95% (inactive) |
| Cc1ccc(NNC(=O)C2CCC2)cc1C | 1.26% (inactive) |
| CN1C(=O)C2CC(O)C(SC3CC4C(=O)N(C)C(=O)C4CC3O)CC2C1=O (stereo not given) | -0.94% (inactive) |
| Cc1ccc(NC(=O)Cc2cccc(F)c2)c(S(=O)(=O)N2CCOCC2)c1 | 1.41% (inactive) |
| COc1cccc(CSc2nnc(-c3cccnc3)n2Cc2ccccc2)c1 | 1.72% (inactive) |
| CCN(c1ccccc1)S(=O)(=O)c1cc(C(=O)NCc2ccccn2)ccc1C | 0.44% (inactive) |
| S=C(NN=Cc1ccccn1)Nc1ccccn1 | 14.5% (active) |
| CC1CCN(c2ccc(C(=O)O)cc2NS(=O)(=O)c2ccc(Br)s2)CC1 | -3.43% (inactive) |
| COc1cccc(CNC(=O)[C@H]2CCCN2C(=O)[C@H]2CCCN2C(=O)c2cc(F)cc(F)c2)c1 | 0.08% (inactive) |
| CN1CCCCC(NC(=O)C(C)(C)C)C1=O (stereo not given) | -0.75% (inactive) |
| O=S1(=O)c2c(cccc2N2CC[C@H](O)C2)O[C@@H]2CCN1C2 | -2.37% (inactive) |
| O=C(COC(=O)/C=C/c1ccc2c(c1)OCO2)NC1CCS(=O)(=O)C1 (stereo not given) | -2.83% (inactive) |
| CCOC(=O)c1cc(C(C)C)sc1NC(=O)COC(=O)c1nccnc1N | 0.71% (inactive) |
| Cc1cc2nc(SCCN3CCOCC3)[nH]c2cc1C | 11.8% (active) |
| O=c1c2c(nc3cc(-c4cccc(Cl)c4)[nH]n13)CCCC2 | 18.1% (active) |
| CCOC(=O)N1CCN(c2cc(C)c([N+](=O)[O-])cc2F)CC1 | 4.66% (inactive) |
| Cc1ccc(NC(=O)c2cc3ccccc3o2)cc1 | 15.2% (active) |
